Assay outcomes: PubChem BioAssay, National Center for Advancing Translational Sciences (NCATS)
Cycloheximide cs: affects cycloheximide protein synthesis inhibition readout, counter-screen | cell reporter, cycloheximide protein synthesis inhibition counterscreen | max response, % | 300,000 compounds, 12% hits | AID 2314; in the data active = max response mostly above about 13%, no sharp cut-off; inactive = mostly below about 14%; also: read at 38.3 µM for the half of the compounds with a filed dose; 0% is about no effect
Shiga inhibitor: inhibitors of Shiga toxin in Vero cells | Vero cells, Shiga toxin protein synthesis inhibition reporter | inhibition, % at 38.7 µM | 290,000 compounds, 9.2% hits | AID 2315; in the data active = inhibition mostly above about 28%, no sharp cut-off; inactive = mostly below about 43%; also: 0% is about no effect
RE007 growth inh: less growth of the S. pombe RE007 Vpr strain; 360,000 compounds, 0.21% hits; Potency, µM (top dose mostly 92.2 µM), for the others: at the top dose activity change, negative = less growth, usual class: inhibitors; S. pombe RE007 Vpr strain, BacTiter-Glo ATP luminescence, 24 h; active = well fitted falling curve with a large enough effect; inconclusive = small, poorly fitted or top-dose-only effect; inactive = no such curve, though single readings can be large or run the other way; also: potency is read from the fitted curve at half-maximal effect; % is scaled to controls: 0 for no effect and ±100 for the full control effect; nearly all actives have a fitted effect of over 50% in size
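Fission yeast RE007 carrying one integrated HIV-1 vpr copy, seeded at OD 0.01 in PMG+AL medium with 23 nL pinned compound. Grown 24 h at 30 degrees; viability read by BacTiter-Glo luminescence after 5 min.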
TbPYK inhibitor: inhibitors of Trypanosoma brucei pyruvate kinase; TbPYK enzyme, Kinase-Glo Plus ATP luminescence, 45 min; 410,000 compounds, 0.12% hits; AID 624173; Potency, µM (doses to about 76.8 µM), for the others: at the top dose activity, negative = inhibition, usual class: inhibitors; also: potency is read from the fitted curve at half-maximal effect; % is scaled to controls: 0 for no effect and ±100 for the full control effect; nearly all actives have a fitted effect of over 50% in size
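Readout: single end-point luminescence (Kinase-Glo Plus, 10 min). Reaction conditions were TbPYK/substrate plus 130 uM ADP, 45 min at RT, pH 7.2 TEA buffer. No-enzyme wells served as controls, and data were normalized before concentration-response fitting.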
Giardia FBPA inh: inhibitors of Giardia lamblia fructose-1,6-bisphosphate aldolase. Potency, µM (titrated, usually from 59.6 µM), without a hit: at the highest dose activity, negative = inhibition, actives largely listed as inhibitors. 290,000 compounds, 0.71% hits. purified Giardia FBPA; also: potency is read from the fitted curve at half-maximal effect; % is scaled to controls: 0 for no effect and ±100 for the full control effect; nearly all actives have a fitted effect of over 55% in size
Target sequence (A8B2U2 whole entry, looked up): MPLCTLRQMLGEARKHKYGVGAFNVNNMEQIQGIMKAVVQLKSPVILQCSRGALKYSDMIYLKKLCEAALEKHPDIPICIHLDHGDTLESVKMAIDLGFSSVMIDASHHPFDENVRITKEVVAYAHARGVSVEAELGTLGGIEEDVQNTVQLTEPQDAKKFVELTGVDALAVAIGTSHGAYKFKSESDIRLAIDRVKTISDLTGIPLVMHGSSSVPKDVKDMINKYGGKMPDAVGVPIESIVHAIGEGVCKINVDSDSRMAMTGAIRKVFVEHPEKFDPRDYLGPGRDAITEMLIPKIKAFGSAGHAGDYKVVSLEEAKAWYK
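40 nM FBPA preincubated 10 min at RT with compound (up to 57.5 uM final), then substrate plus GAPDH/TPI/NAD/arsenate coupling and diaphorase/resazurin added. Fluorescence read after 20 min at RT, 525/598 nm.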
LmPK inhibitor: blocks Leishmania mexicana pyruvate kinase activity; Q27686; purified LmPK, Kinase-Glo ATP luminescence, 1 h; Potency, µM (series often up to 57.5 µM), for the others: at the top dose activity change, negative = inhibition, hits mostly inhibitors; 290,000 compounds, 0.37% hits; AID 1721; also: potency is read from the fitted curve at half-maximal effect; % is scaled to controls: 0 for no effect and ±100 for the full control effect
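Pyruvate kinase activity monitored as ATP production (luciferase luminescence). Conditions: 0.1 nM enzyme, 0.5 mM PEP, 0.1 mM ADP, 1 h, RT; normalized against uninhibited and no-enzyme wells.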
The depositor's hits bear a star; ? = inconclusive; / = not tested or not shown; + = active, no number; ! = not active in a repeat; [ ] = dose if it differs, or a comment. The sample as a whole holds a higher share of hits than the screen did. Unless noted, calls follow the shape of the dose curve; as a rule, active = well fitted curve in the direction sought with a large enough effect; inconclusive = small, poorly fitted or top-dose-only effect, or another doubt; inactive = no such curve, though single readings can be large; an effect the other way counts as inactive or inconclusive.

SMILES | Cycloheximide cs | Shiga inhibitor | RE007 growth inh | TbPYK inhibitor | Giardia FBPA inh | LmPK inhibitor
CC(C)CCN1CC(O)=C(c2nc3ccccc3[nH]2)C1=N | 17* | 35 | 8% | 2% | 10% | 2%
COc1ccc(C)cc1NC(=S)N1CCN(c2ccccn2)CC1 | 35* | 62* | 1% | 8% | -14% | -1%
O=C(NCCC1=CCCCC1)c1ccc2c(c1)N(Cc1cccc(Cl)c1)C(=O)c1ccccc1S2=O (centres undefined) | / | / | / | -3% | / | /
COc1cccc(-c2cc(C(=O)NCc3ccco3)no2)c1 | 50* | 86* | 2% | -1% | 0% | 5%
O=C(Nc1ccccc1)Nc1sccc1-c1nc2ccccc2s1 | 17 | 63* | 0% | 0% | -25% | 3%
CCN1CCN(C(=O)Cn2ncc3c4ccccc4n(Cc4c(C)cc(C)cc4C)c3c2=O)CC1 | / | / | / | 3% | / | /
Oc1csc(Cc2nc(-c3ccccc3F)cs2)n1 | 47* | 78* | -4% | -10% | 7% | -9%
COc1ccc2c(c1)c(C(=O)N/N=C/c1cccc(Br)c1)c(C)n2C | 2 | 10 | -12% | -6% | 20µM* | 2%
COc1ccccc1CNc1cc(-c2ccoc2)ncn1 | / | / | / | / | -14% | /
CCOC(=O)c1ccc(N2C(=O)CC(Sc3nc(C)cc(C)n3)C2=O)cc1 (centres undefined) | -4 | 10 | 7% | -1% | -1% | -4%
CCOC(=O)N1CCN(C(=O)C2CC(c3ccccc3OC)=NO2)CC1 (centres undefined) | 9 | -6 | 8% | 2% | -3% | 11%
COc1ccc(OCc2cc(C(=O)N(C)C(C)c3ccon3)no2)c(Cl)c1 (centres undefined) | 34* | 73* | 1% | -3% | / | -13%
CCOC(=O)c1sc(NC(=O)CSc2ncccn2)nc1C | 21 | 41* | 46% | 9% | / | -11%
CCCCn1cc(S(=O)(=O)c2cc(C)ccc2C)c(=O)c2cc(F)c(N3CCC(C)CC3)cc21 | / | / | / | 7% | / | /
COc1cc(CNC(=O)c2ccc3c(c2)N(C)C(=O)C2CCCCN32)cc(OC)c1OC (centres undefined) | / | / | / | -3% | / | /
O=C(/C=C/c1c(Cl)cccc1Cl)NCCCn1ccnc1 | / | / | 2% | 0% | / | /
O=C(CSc1nnc2ccccn12)Nc1nsc(-c2ccccc2)n1 | 19* | 21 | -24% | -3% | 6% | -3%
CCCCNC(=O)C(CC)Sc1nnc(-c2ccc(OC)c(OC)c2)c(-c2ccc(OC)c(OC)c2)n1 (centres undefined) | / | / | / | -11% | / | /
CCOC(=O)c1ccc(NC(=O)Nc2ccon2)cc1 | 31* | 66* | -3% | 2% | 3% | -5%
O=C(c1cccs1)c1ccc(-c2cccs2)s1 | 30* | 36 | -27% | 3% | -3% | ?
CCC(C(=O)OC)n1cnc2c(nnn2-c2ccccc2)c1=O (centres undefined) | -2 | -3 | 4% | 1% | 4% | 7%
CN(C)/C=C/C(=O)c1ccc([N+](=O)[O-])c(CS(=O)(=O)c2ccccc2)c1 | -2 | 2 | 7% | -12% | -8% | -8%
NC(=O)c1ccccc1NC(=O)/C=C/c1c(Cl)cccc1Cl | 27* | 143* | -4% | 7% | / | 4%
C/C=C/C(=O)OCC(=O)Nc1nc2ccc(C)cc2s1 | 7 | -3 | 10% | 5% | 0% | -8%
O=C(c1cc(COc2ccc(F)cc2Cl)on1)N1CCSCC1 | 62* | 67* | -16% | 2% | 1% | -1%
SMILES | Cycloheximide cs | Shiga inhibitor | RE007 growth inh | TbPYK inhibitor | Giardia FBPA inh | LmPK inhibitor
COc1ccccc1Nc1nc(C)cs1 | 22*! | 85*! | 7% | -13% | -6% | 0%
CC(=O)c1ccc(NC2OC(C)C(O)C(O)C2O)cc1 (centres undefined) | 1 | -1 | 10% | 3% | -4% | -1%
Fc1ccc(OCc2nc(-c3ccncc3)n[nH]2)cc1 | -4 | 13 | 0% | 3% | -9% | -3%
CCN(C(=O)CN(C)S(=O)(=O)c1ccc2c(c1)n(C)c(=O)c(=O)n2C)c1cccc(C)c1 | / | / | / | 4% | / | /
O=C(Nc1ccccc1N1CCOCC1)c1ccc(F)c(S(=O)(=O)N2CCOCC2)c1 | / | / | -15% | -4% | / | /
COC(=O)c1cc2c(N)c(C(=O)c3ccccc3)sc2nc1C(OC)OC | 24* | 37 | 8% | -6% | -2% | 2%
Cc1ccc(C)c(OCc2cc(C(=O)N3CCOCC3)no2)c1 | 49* | 58* | -9% | -2% | -1% | 3%
c1cc(-c2cccs2)nc(-c2cccs2)c1 | 46* | 53* | -11% | 2% | 0% | -4%
COC(=O)c1cccc(NC(=O)N(C)CCc2c(C)nn(C)c2C)c1 | / | / | / | -1% | / | /
O=C(CCCC(=O)N(c1ccc2c(c1)OCCO2)C(C(=O)NC1CCCCC1)c1ccc(Cl)cc1)Nc1ccccn1 (centres undefined) | 24* | 33* | 0% | 0% | -1% | 3%
Cc1ccnc(NC(=O)Nc2ccc(Br)cc2Cl)c1 | 47* | 91* | -1% | -10% | 4% | -3%
CC1CCN(c2nnc(-n3cccc3CNc3cccc(F)c3)s2)CC1 | / | / | / | -2% | / | /
O=C(C1CC(c2ccccc2O)=NO1)N1CCCC1 (centres undefined) | 38* | 78* | 16% | 2% | 0% | -14%
CCOC(=O)N1CCN(c2nc(-c3ccc(Cl)cc3)cs2)CC1 | 36* | 46* | 2% | -4% | 1% | 3%
O=C(NCSC1=NCCS1)c1ccccc1 | -2 | -14 | 6% | 0% | 0% | 0%
COc1ccc(OCc2cc(C(=O)NCCCc3ccccc3)no2)c(Cl)c1 | 2 | 7 | -12% | -1% | / | -1%
CCCN1CCC(=O)N(C(CSc2ccc(OC)cc2)c2ccccc2)CC1 (centres undefined) | 42* | 156* | / | / | -2% | /
COc1cc2c(cc1OC)C(c1c[nH]c3ccccc13)NCC2 (centres undefined) | / | / | / | / | 2% | /
COc1ccc(C(=O)NCC(c2cccs2)S(=O)(=O)c2cccs2)cc1 (centres undefined) | / | / | / | -6% | / | /
CCN(CC)c1ccc(/C=N/NC(=O)c2ccc3c(c2)OCCO3)cc1 | 58* | 115* | 3% | 9% | -1% | -4%
CCOCC(=O)Nc1nc2ccc(S(C)(=O)=O)cc2s1 | 33* | 54* | -13% | 1% | 1% | -6%
CCOc1ccccc1N(C)C(=O)c1sc2nc3n(c(=O)c2c1C)CCCC3 | / | / | / | -2% | / | /
Cc1ccc(-c2csc(NC(=O)COC(=O)c3cccc(S(=O)(=O)N4CCOCC4)c3)n2)cc1 | 22* | 131* | -4% | 4% | -9% | -10%
C/C(CC(=O)Nc1ccc(Cl)cc1Cl)=N\NC(=O)c1cnccn1 | 32* | 59* | -12% | 3% | -28% | 4%
CCCOc1ccc(/C=N/NC(=O)c2c(-c3ccccc3)noc2C)cc1OC | -2 | -5 | / | / | / | 5%
Cc1occc1C(=O)Nc1ccc2c(c1)OCO2 | 37* | 78* | -7% | -16% | -2% | 14µM*
